Key:
[1] = system: T1, PIP5K2B; details: Compound Concentration (nM):1000
T1 construct: gene PIP4K2B

[2] = system: T2, PIP5K2C; details: Compound Concentration (nM):1000
T2 construct: gene PIP4K2C

[3] = system: T3, PKAC-alpha; details: Compound Concentration (nM):1000
T3 construct: gene PRKACA

[4] = system: T4, PKAC-beta; details: Compound Concentration (nM):1000
T4 construct: gene PRKACB

[5] = system: PKMYT1; details: Compound Concentration (nM):1000
[6] = system: PKN1; details: Compound Concentration (nM):1000
[7] = system: PKN2; details: Compound Concentration (nM):1000
[8] = system: PKNB(M.tuberculosis); details: 1 µM
[9] = system: PLK1; details: Compound Concentration (nM):1000
[10] = system: PLK2; details: Compound Concentration (nM):1000
[11] = system: PLK3; details: Compound Concentration (nM):1000
[12] = system: PLK4; details: Compound Concentration (nM):1000
[13] = system: PRKCD; details: Compound Concentration (nM):1000
[14] = system: PRKCE; details: Compound Concentration (nM):1000
[15] = system: PRKCH; details: Compound Concentration (nM):1000
[16] = system: PRKCI; details: Compound Concentration (nM):1000
[17] = system: PRKCQ; details: Compound Concentration (nM):1000
[18] = system: PRKD1; details: Compound Concentration (nM):1000
[19] = system: PRKD2; details: Compound Concentration (nM):1000
[20] = system: PRKD3; details: Compound Concentration (nM):1000
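Further: KINOMEscan scanMAX binding as percent activity remaining versus control; lower means stronger binding.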

SMILES | Percent Control [1] | Percent Control [2] | Percent Control [3] | Percent Control [4] | Percent Control [5] | Percent Control [6] | Percent Control [7] | Percent Control [8] | Percent Control [9] | Percent Control [10] | Percent Control [11] | Percent Control [12] | Percent Control [13] | Percent Control [14] | Percent Control [15] | Percent Control [16] | Percent Control [17] | Percent Control [18] | Percent Control [19] | Percent Control [20]
COc1cc(/C=N/Nc2ncnc3[nH]ncc23)ccc1O [GW578748X] | 74% | 24% | 100% | 100% | 100% | 100% | 100% | 50% | 84% | 31% | 52% | 36% | 78% | 100% | 100% | 63% | 96% | 100% | 100% | 85%
C/C(Nc1ccc(S(N)(=O)=O)cc1)=C1/C(=O)Nc2ccccc21 [GW335962X] | 100% | 93% | 100% | 87% | 91% | 83% | 74% | 83% | 90% | 87% | 83% | 74% | 95% | 96% | 100% | 100% | 81% | 100% | 100% | 86%
NS(=O)(=O)c1ccc(N/N=C2\C(=O)Nc3ccc(Cl)cc32)cc1 [GW280670X] | 98% | 81% | 100% | 100% | 100% | 100% | 97% | 100% | 100% | 100% | 95% | 89% | 99% | 100% | 100% | 100% | 100% | 100% | 100% | 100%
CCn1c(-c2nonc2N)nc2c(C#CC(C)(C)O)nc(OCCNC)cc21.Cl [GSK949675] | 100% | 78% | 21% | 16% | 100% | 9.3% | 100% | 0.7% | 100% | 100% | 100% | 90% | 40% | 0% | 15% | 61% | 3.3% | 95% | 100% | 88%
CN(C)CCNC(=O)Nc1ccc(N(C)c2ccnc(Nc3ccc(CS(C)(=O)=O)cc3)n2)cc1.Cl [GW830900A] | 33% | 3.7% | 100% | 100% | 100% | 83% | 64% | 94% | 86% | 100% | 90% | 24% | 100% | 100% | 100% | 85% | 100% | 100% | 100% | 100%
O=C1Nc2ccc(C(=O)c3ccco3)cc2C1=Cc1cc(Cl)c(O)c(Cl)c1 [GW406108X] | 95% | 65% | 100% | 100% | 100% | 83% | 63% | 90% | 49% | 27% | 37% | 63% | 100% | 100% | 100% | 100% | 100% | 100% | 100% | 100%
COc1ccc2[nH]c3c4[nH]c5ccc(OC)cc5c4c4c(c3c2c1)C(=O)NC4=O [GW296115X] | 100% | 28% | 87% | 89% | 97% | 42% | 52% | 67% | 90% | 95% | 88% | 1.4% | 93% | 75% | 35% | 63% | 44% | 68% | 62% | 75%
Cl.O=C(Nc1ccc(Oc2ccc3[nH]c(NC(=O)c4ccco4)nc3c2)cc1)Nc1cc(C(F)(F)F)ccc1F [GW683134A] | 100% | 76% | 100% | 100% | 100% | 100% | 79% | 99% | 100% | 88% | 86% | 100% | 99% | 100% | 92% | 100% | 100% | 68% | 100% | 82%
Cl.O=S1CCN(Cc2ccc(-c3ccc4ncnc(Nc5ccc(OCc6ccccc6)c(F)c5)c4c3)o2)CC1 [GW576924A] | 100% | 63% | 100% | 100% | 100% | 100% | 100% | 100% | 100% | 100% | 100% | 100% | 100% | 91% | 100% | 100% | 100% | 100% | 100% | 100%
COc1cccc(-c2c[nH]c3c(N/N=C/c4ccncc4)ncnc23)c1 [GW814408X] | 100% | 9.1% | 100% | 100% | 100% | 100% | 100% | 99% | 95% | 100% | 100% | 96% | 100% | 100% | 100% | 30% | 100% | 100% | 100% | 91%

Reference: PMC7826789 (International Journal of Molecular Sciences, 2021)
